Results reported in PubChem BioAssay (NCI).
Compounds without any hit were thinned out: in the full panel of roughly 83,000, 20% have a hit.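 Single-dose data. Exposure time 48 hours. Values below 10 considered active.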 A number with no mark means an inactive call. Active and inactive are the calls of the source.

Legend:
Experiment in all cases: NCI-60 one-dose screen, 48 h (100 = growth as untreated, 0 = no growth, -100 = all killed)
Details in all cases: 10 µM unless noted
SK-MEL-2 melanoma = tested on: SK-MEL-2 melanoma
EKVX NSCLC = tested on: EKVX NSCLC
SN12C renal = tested on: SN12C renal
UO-31 renal = tested on: UO-31 renal
TK-10 renal = tested on: TK-10 renal
ACHN renal = tested on: ACHN renal
CAKI-1 renal = tested on: CAKI-1 renal
A498 renal = tested on: A498 renal
CCRF-CEM leukemia = tested on: CCRF-CEM leukemia
MOLT-4 leukemia = tested on: MOLT-4 leukemia
SR leukemia = tested on: SR leukemia
RPMI-8226 leukemia = tested on: RPMI-8226 leukemia
OVCAR-8 ovarian = tested on: OVCAR-8 ovarian
OVCAR-5 ovarian = tested on: OVCAR-5 ovarian
OVCAR-4 ovarian = tested on: OVCAR-4 ovarian
SK-OV-3 ovarian = tested on: SK-OV-3 ovarian
IGROV1 ovarian = tested on: IGROV1 ovarian
HS 578T breast = tested on: HS 578T breast
NCI/ADR-RES ovarian = tested on: NCI/ADR-RES ovarian

| SMILES | growth (SK-MEL-2 melanoma) | growth (EKVX NSCLC) | growth (SN12C renal) | growth (UO-31 renal) | growth (TK-10 renal) | growth (ACHN renal) | growth (CAKI-1 renal) | growth (A498 renal) | growth (CCRF-CEM leukemia) | growth (MOLT-4 leukemia) | growth (SR leukemia) | growth (RPMI-8226 leukemia) | growth (OVCAR-8 ovarian) | growth (OVCAR-5 ovarian) | growth (OVCAR-4 ovarian) | growth (SK-OV-3 ovarian) | growth (IGROV1 ovarian) | growth (HS 578T breast) | growth (NCI/ADR-RES ovarian) |
| --- | --- | --- | --- | --- | --- | --- | --- | --- | --- | --- | --- | --- | --- | --- | --- | --- | --- | --- | --- |
| CC(C)(C)OC(=O)Nc1ccc(-c2cccc(Oc3ccc4nnc(Cl)n4n3)c2)cc1 | 65.8% | 86.7% | 78.7% | 67.6% | 71.1% | 88% | 83.6% | 70.1% | 60.4% | 46.3% | 36% | 43.2% | 71.3% | 100% | 63.7% | 95.5% | 98.8% | 94.5% | 70.8% |
| Cc1ccccc1Nc1nc(SC(C)C)nc(-c2ccccc2)c1C#N | 130% | 73.2% | 12.1% | -40.2% (active) | 61.1% | 13.4% | 38.4% | 53.5% | 80.9% | 90.2% | 89.6% | 83.8% | 19.9% | 71.9% | 13.4% | 94.3% | -50.3% (active) | 63.1% | 34.7% |
| Cc1ccc(NC(=O)/C=C/c2ccc(OCCCOc3ccc4c(C)cc(=O)oc4c3)cc2)cc1 | 58% | 83.1% | 73.3% | 39.6% | 91.5% | 17.7% | 51% | 45.2% | 99.1% | 103% | 70.2% | 90.1% | 52.3% | 91.6% | 19.9% | 79.8% | 73.3% | 40% | 52.5% |
| CCCC/C(=C\c1ccc(O)c(O)c1)C(=O)NC(Cc1ccccc1)C(=O)C(=O)NCCc1ccc(OC)cc1 (configuration not stated) | 98.8% | 83.3% | 95.3% | 93.4% | 107% | 96.2% | 96.5% | 85.7% | 97% | 85.4% | 105% | 89.7% | 97.2% | 99.3% | 92.7% | 105% | 96.8% | 91.8% | 101% |
| COC(=O)CCCNCCCn1ccc2cc(NCc3cccc(-c4ccccc4)c3C)ccc21 | 95.6% | 73.6% | 73.4% | 54.5% | 115% | 77.8% | 48.4% | 16.4% | 33.8% | 49.5% | -14.7% (active) | 28.3% | 85.2% | 85.4% | 67.6% | 92.8% | 67.1% | 81.8% | 79.4% |
| CSc1ccc(/C(=N/N=C(N)N)c2ccc(Cl)cc2)cc1 | -7.8% (active) | 35.1% | 7.12% (active) | 10.1% | 51.3% | 15% | 3.83% (active) | -21.6% (active) | 16.1% | 13.4% | -15.7% (active) | 6.98% (active) | -18.4% (active) | 11.4% | 57% | 24.7% | 4.76% (active) | 4% (active) | -3.46% (active) |
| CS(=O)(=O)c1ccc(/C(=N/N=C(N)N)c2ccc(Cl)cc2)cc1 | 93.7% | 91% | 95.7% | 84.4% | 76.1% | 99.1% | 59.5% | 76.9% | 94.3% | 99.1% | 35.1% | 101% | 103% | 99.7% | 98.4% | 87.2% | 85.6% | 91.8% | 102% |
| Clc1ccc2c(N/N=C/c3c[nH]c4ccccc34)ccnc2c1 | -82.2% (active) | -79.3% (active) | -77.2% (active) | -95.1% (active) | -91.9% (active) | -98.1% (active) | -97.5% (active) | -93.6% (active) | -10% (active) | -48.5% (active) | 2.13% (active) | -25% (active) | -68% (active) | -83.9% (active) | -61.2% (active) | -85.6% (active) | -87.2% (active) | -47% (active) | -71.8% (active) |
